# Laboratory results as given in the supplement of paper PMC11732987, “Enantioselective OTUD7B fragment discovery through chemoproteomics screening and high-throughput optimisation” (Communications Chemistry, 2025).
# A number with no mark means an inactive call.
# What was measured:
# Assay in all cases: log2 ratio of Biotin-Ahx-Ub-VS probe labelling (fragment/DMSO); higher = less target engagement (more negative = stronger competition), active = hit call of the paper (q ≤ 0.05, log2 ratio ≤ -1)
# Settings in all cases: compound concentration: 200 uM; treatment time: 3 h
# USP34 = USP34 (UniProt Q70CQ2)
# USP34, sequence (Q70CQ2 whole entry, the tested form may be a part): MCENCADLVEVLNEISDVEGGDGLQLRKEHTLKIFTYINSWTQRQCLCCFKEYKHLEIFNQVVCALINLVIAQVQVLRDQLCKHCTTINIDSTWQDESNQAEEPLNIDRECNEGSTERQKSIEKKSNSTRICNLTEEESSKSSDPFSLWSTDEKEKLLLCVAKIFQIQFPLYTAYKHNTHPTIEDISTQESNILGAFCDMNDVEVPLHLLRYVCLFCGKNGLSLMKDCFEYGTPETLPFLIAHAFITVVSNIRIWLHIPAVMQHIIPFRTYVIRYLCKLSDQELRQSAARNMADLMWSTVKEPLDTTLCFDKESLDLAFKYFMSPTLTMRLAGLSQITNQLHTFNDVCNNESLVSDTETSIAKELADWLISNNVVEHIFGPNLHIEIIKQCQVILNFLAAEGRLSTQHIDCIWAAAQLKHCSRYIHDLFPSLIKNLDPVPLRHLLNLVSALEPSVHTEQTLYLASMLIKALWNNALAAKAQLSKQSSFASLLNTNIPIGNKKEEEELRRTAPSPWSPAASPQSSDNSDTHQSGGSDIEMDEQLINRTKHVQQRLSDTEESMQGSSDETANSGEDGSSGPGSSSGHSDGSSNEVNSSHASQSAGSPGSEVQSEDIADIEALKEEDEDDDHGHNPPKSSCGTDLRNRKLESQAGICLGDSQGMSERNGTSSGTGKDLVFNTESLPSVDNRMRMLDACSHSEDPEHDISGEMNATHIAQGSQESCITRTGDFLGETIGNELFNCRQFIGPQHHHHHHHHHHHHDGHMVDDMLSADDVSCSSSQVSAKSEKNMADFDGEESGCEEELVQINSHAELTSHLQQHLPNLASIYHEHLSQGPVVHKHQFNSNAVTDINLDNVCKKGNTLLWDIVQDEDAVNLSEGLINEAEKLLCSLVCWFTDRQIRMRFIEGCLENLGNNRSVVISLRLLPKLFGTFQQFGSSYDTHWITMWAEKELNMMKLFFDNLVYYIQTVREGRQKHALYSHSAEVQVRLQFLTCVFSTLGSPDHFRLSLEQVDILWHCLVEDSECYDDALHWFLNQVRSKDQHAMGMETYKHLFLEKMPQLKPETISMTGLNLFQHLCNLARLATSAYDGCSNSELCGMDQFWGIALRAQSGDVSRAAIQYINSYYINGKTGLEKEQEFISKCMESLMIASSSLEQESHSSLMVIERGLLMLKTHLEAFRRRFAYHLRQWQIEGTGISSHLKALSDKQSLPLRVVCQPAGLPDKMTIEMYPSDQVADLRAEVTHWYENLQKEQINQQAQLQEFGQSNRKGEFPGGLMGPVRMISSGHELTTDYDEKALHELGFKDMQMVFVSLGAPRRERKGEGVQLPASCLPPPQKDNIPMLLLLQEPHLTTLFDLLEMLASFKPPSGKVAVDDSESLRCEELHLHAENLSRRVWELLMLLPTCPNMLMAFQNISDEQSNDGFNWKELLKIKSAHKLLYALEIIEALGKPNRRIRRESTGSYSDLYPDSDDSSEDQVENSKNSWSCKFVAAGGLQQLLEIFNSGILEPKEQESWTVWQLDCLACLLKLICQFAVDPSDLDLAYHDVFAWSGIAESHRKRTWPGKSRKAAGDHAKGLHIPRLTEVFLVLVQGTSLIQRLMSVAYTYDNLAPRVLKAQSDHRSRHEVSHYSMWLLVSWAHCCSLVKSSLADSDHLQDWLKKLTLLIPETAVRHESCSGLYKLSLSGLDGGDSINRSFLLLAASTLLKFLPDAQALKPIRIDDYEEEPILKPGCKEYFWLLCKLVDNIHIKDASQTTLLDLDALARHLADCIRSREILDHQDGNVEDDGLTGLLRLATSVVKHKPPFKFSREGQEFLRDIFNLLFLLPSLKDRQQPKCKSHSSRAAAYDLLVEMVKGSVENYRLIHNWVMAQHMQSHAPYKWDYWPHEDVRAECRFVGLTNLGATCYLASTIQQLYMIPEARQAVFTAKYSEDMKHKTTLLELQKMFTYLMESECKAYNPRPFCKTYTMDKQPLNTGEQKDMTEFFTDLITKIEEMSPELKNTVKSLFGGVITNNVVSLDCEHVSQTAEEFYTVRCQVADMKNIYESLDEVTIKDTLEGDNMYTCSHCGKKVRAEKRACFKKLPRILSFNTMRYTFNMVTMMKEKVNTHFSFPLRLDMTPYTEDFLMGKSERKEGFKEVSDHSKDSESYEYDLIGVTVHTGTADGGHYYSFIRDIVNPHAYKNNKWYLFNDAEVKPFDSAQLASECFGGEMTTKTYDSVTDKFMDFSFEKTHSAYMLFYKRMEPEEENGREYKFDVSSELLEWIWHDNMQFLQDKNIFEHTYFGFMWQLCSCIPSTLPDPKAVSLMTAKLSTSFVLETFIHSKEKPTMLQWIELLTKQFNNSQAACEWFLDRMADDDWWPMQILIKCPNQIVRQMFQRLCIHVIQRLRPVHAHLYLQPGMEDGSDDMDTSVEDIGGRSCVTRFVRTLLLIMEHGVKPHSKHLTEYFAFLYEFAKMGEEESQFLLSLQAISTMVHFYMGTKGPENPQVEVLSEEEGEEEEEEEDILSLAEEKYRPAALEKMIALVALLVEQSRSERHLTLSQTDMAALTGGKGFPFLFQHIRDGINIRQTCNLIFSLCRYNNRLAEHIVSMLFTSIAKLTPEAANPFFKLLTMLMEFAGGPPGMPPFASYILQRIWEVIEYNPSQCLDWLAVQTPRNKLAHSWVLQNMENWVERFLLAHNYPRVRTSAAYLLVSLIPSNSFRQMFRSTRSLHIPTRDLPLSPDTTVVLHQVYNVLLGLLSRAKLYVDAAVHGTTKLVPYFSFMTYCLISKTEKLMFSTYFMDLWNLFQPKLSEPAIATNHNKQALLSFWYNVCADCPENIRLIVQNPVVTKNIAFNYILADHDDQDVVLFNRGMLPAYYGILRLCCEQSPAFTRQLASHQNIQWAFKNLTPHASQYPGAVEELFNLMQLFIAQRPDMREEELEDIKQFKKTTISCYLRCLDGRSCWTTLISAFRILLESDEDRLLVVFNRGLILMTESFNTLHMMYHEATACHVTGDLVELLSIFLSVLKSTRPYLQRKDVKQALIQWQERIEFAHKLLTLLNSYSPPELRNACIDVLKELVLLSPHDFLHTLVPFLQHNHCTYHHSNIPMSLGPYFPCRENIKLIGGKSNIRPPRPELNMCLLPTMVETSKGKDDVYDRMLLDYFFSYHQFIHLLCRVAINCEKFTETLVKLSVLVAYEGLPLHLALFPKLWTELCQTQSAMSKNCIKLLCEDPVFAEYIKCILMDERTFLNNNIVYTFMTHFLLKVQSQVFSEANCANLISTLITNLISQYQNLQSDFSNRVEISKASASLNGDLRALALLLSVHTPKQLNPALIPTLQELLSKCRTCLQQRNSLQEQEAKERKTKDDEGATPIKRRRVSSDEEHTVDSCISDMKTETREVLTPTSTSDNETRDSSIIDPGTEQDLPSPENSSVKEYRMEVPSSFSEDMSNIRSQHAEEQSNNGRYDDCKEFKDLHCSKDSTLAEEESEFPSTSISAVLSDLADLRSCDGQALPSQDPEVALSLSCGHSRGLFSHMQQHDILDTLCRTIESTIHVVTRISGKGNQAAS
# Method in brief: (§1)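 The table lists average log2 ratios of fragment over vehicle, from an unpaired t-test on global-median-normalised Spectronaut label-free quantities. Proteins with ≥2 unique peptides were used. Samples were HEK293T lysate (495 µg) treated in triplicate with fragment at 200 µM or vehicle for 3 h, then with Biotin-Ahx-Ub-VS (0.5 µM final) for 1 h, with labelled DUBs NeutrAvidin-enriched and run by diaPASEF LC-MS/MS.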
# USP36 = biological target: T1, USP36 (UniProt Q9P275)
# T1 sequence (whole entry): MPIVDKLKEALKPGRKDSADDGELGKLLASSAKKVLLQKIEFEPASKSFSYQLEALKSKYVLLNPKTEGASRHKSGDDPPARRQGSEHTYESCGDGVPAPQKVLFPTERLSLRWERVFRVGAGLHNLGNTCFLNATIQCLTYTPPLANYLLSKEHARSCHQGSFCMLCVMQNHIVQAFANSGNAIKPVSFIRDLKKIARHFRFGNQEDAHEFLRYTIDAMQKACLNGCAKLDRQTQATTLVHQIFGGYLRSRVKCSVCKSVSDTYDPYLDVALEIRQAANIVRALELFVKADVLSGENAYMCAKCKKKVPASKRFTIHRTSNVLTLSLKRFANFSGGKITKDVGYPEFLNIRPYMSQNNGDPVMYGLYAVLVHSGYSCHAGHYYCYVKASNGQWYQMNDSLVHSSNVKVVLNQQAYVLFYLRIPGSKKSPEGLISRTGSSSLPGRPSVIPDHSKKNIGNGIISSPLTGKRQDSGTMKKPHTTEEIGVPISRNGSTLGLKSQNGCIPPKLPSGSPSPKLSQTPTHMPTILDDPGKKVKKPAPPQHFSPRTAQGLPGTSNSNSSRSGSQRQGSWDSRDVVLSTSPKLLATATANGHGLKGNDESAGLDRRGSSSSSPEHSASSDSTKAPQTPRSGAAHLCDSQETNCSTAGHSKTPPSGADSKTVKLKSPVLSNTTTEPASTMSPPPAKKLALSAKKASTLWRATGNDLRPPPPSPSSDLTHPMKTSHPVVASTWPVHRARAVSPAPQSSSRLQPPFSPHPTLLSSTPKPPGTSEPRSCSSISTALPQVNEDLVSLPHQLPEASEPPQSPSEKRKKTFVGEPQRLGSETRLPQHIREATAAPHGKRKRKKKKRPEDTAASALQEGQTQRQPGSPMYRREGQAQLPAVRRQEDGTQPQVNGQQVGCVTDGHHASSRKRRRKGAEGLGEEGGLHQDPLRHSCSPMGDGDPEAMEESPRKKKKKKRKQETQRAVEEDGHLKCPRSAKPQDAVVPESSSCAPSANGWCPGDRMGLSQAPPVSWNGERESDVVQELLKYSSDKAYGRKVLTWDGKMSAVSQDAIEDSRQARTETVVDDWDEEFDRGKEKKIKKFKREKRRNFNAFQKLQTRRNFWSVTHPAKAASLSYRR
# Method in brief: as §1
# USP38 = biological target: T2, USP38 (UniProt Q8NB14)
# T2 sequence (whole entry): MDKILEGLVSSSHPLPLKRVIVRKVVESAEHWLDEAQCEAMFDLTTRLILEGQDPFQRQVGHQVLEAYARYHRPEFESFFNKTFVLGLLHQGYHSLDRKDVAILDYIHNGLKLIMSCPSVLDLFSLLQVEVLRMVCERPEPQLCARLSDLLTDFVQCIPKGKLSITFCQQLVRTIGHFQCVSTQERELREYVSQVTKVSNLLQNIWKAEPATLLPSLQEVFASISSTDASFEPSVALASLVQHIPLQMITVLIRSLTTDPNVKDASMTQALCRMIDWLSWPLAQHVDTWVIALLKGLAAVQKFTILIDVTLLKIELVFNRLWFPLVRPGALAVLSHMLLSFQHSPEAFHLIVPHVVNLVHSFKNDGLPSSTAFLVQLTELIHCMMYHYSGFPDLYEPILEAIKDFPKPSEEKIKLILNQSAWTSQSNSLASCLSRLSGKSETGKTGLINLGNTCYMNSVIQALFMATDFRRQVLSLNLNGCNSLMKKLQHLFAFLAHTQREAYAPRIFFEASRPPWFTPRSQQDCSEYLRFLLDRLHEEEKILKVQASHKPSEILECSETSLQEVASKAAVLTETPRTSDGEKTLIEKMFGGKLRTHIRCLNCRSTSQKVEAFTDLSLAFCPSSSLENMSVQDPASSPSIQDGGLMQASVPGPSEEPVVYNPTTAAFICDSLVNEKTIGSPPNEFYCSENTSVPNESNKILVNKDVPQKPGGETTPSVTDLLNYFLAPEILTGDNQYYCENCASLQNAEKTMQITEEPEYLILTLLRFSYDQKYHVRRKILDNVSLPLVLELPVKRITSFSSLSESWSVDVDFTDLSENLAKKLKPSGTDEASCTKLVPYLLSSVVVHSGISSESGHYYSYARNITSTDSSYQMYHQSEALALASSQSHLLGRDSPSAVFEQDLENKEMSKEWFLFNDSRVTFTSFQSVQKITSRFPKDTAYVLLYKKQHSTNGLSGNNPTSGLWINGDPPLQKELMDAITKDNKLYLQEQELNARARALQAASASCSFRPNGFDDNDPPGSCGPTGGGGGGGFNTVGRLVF
# Method in brief: as §1
# USP39 = biological target: T3, USP39 (UniProt Q53GS9)
# T3 sequence (whole entry): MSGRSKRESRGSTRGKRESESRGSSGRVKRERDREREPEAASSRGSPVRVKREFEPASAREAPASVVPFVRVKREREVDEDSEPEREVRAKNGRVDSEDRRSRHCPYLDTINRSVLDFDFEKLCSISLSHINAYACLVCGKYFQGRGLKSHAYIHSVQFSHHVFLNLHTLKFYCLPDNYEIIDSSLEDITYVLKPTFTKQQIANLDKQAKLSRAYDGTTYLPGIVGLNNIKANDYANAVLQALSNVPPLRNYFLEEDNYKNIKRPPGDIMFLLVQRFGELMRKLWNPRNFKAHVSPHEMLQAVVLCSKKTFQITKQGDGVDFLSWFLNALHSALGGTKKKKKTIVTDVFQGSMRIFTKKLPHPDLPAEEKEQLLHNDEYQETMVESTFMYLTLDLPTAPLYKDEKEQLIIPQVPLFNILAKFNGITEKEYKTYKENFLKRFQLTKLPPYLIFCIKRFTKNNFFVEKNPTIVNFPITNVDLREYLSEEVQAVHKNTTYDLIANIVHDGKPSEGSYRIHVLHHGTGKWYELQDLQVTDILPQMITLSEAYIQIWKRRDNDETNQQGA
# Method in brief: as §1
# USP4 = biological target: T4, USP4 (UniProt Q13107)
# T4 sequence (whole entry): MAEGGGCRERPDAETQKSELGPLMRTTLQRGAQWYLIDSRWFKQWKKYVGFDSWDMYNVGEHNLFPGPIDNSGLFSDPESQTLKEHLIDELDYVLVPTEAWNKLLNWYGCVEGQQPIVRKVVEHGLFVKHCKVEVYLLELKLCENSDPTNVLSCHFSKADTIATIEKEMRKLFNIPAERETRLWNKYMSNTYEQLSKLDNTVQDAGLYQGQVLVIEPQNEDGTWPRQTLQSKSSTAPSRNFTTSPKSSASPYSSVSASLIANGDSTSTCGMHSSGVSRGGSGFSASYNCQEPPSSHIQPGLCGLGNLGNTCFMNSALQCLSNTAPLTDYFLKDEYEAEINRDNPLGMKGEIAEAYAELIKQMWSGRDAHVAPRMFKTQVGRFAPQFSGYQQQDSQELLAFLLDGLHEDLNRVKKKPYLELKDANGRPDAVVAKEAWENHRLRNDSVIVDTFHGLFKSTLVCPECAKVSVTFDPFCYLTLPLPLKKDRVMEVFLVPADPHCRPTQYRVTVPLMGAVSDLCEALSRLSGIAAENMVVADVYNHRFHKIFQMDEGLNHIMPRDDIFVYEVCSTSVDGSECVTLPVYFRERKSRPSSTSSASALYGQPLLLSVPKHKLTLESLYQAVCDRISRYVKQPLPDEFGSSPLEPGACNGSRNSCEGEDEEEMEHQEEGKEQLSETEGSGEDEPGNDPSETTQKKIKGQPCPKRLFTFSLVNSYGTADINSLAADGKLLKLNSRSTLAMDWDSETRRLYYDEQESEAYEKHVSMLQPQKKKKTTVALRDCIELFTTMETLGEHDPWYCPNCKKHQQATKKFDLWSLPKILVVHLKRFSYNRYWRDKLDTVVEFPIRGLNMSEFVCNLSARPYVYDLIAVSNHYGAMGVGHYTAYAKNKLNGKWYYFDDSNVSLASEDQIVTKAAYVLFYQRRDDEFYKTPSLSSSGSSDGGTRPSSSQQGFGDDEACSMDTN
# Method in brief: as §1
smiles,measurement,setting,value
O=C(CCl)N1CCc2[nH]c3ccccc3c2C1,log2 ratio of Biotin-Ahx-Ub-VS probe labelling,USP34,-0.571
same,log2 ratio of Biotin-Ahx-Ub-VS probe labelling,USP36,0.0133
same,log2 ratio of Biotin-Ahx-Ub-VS probe labelling,USP38,-0.674
same,log2 ratio of Biotin-Ahx-Ub-VS probe labelling,USP39,5.6e-06
same,log2 ratio of Biotin-Ahx-Ub-VS probe labelling,USP4,-1.51 (active)
